The nature of assay [1]: qHTS assay for small molecule agonists of retinoid X receptor alpha signaling (AID 588544; calls by dose curve;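 for activation: 0% = DMSO basal wells and 100% = reference agonist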). The following applies: HEK293T RXRa-UAS-bla, beta-lactamase reporter, 18 h; 530 nm emission. A general note: Quantitative high-throughput screening tests each substance at several concentrations.
The target in assay [2] is Retinoic acid receptor RXR-alpha (Homo sapiens) (UniProt P19793). Described as above. The following applies: HEK293T RXRa-UAS-bla, beta-lactamase reporter, 18 h; series mostly up to 76.7 µM.
Retinoic acid receptor RXR-alpha (Homo sapiens), sequence (P19793 whole entry, looked up): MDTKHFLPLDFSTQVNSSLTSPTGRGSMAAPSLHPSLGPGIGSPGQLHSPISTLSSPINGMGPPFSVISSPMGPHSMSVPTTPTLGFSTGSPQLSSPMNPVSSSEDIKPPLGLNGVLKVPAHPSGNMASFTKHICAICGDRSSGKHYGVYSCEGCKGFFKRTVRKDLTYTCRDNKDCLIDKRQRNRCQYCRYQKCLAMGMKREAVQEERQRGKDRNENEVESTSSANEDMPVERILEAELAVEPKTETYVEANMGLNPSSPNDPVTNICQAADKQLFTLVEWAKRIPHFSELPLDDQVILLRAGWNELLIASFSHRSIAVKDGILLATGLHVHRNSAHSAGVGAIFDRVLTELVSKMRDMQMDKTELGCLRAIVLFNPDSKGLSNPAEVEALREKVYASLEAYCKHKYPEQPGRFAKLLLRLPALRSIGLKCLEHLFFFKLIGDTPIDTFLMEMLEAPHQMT
For assay [3], the target named is Thyroid hormone receptor beta (Homo sapiens) (UniProt P10828). Description: qHTS assay for small molecule agonists of thyroid hormone receptor beta signaling (AID 588545; calls by dose curve;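 note: 0% = DMSO only and 100% = 10 nM T3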). The following applies: TR-UAS-bla GripTite HEK 293, beta-lactamase ratio, agonist mode, 18 h, percent of T3 response, DMSO as zero; series mostly up to 76.7 µM. In outline: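 Efficacy and EC50 values derive from Hill fits of qHTS titration data, normalized to 10 nM T3 and DMSO-only wells. HEK 293 reporter cells were stimulated for 18 hrs at 37 C, with beta-lactamase activity measured by CCF4 fluorescence.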
Thyroid hormone receptor beta (Homo sapiens), sequence (P10828 whole entry, looked up): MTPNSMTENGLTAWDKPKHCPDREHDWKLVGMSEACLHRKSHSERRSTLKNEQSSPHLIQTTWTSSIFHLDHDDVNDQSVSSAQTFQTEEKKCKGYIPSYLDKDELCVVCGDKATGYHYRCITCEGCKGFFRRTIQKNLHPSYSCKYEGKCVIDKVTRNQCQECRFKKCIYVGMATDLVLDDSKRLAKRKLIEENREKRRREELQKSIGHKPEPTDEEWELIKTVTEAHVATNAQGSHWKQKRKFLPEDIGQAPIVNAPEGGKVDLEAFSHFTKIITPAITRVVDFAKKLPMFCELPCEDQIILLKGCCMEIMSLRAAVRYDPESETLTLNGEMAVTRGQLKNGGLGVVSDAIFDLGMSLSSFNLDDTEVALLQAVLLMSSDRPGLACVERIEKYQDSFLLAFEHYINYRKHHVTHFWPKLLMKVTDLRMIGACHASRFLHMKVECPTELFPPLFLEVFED

The nature of assay [4]: qHTS assay for small molecule antagonists of retinoid X receptor alpha signaling (AID 588546; active = well fitted inhibition curve with a large enough effect in the signal ratio, with a control signal flat, not every such curve was filed as active; the % refers to the signal ratio;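 note: cells stimulated with 9-cis-retinoic acid as agonist; % is set by controls: 0 for no effect and ±100 for the full control effect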). Conditions: HEK293T RXRa-UAS-bla, beta-lactamase ratio, antagonist mode; measured here: W530 green channel, cytotoxicity proxy. The gist of the method:
(§1)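 Beta-lactamase reporter inhibition, read as CCF4 fluorescence ratio (ex 405, em 460/530 nm) after 2 h at RT. HEK293T UAS-bla cells, 2500/well, were stimulated with 9-cis-RA at 500 or 100 nM final alongside test compound for 18 h at 37 C.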

The target in assay [5] is Thyroid hormone receptor beta (Homo sapiens) (UniProt P10828). Description: qHTS assay for small molecule antagonists of thyroid hormone receptor beta signaling (AID 588547; active = well fitted inhibition curve with a large enough effect in the signal ratio, with a control signal flat, not every such curve was filed as active; the % refers to the signal ratio;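 note: cells stimulated with 0.4 nM T3 agonist during compound exposure; % is set by controls: 0 for no effect and ±100 for the full control effect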). The following applies: TR-UAS-bla HEK293, beta-lactamase ratio, antagonist mode, 18 h. In outline:
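Inhibition of T3-driven (0.4nM final) beta-lactamase reporter activity was measured over 0.59 nM to 92 uM compound after 18 h at 37 C. The cells were GripTite HEK293 TR-UAS-bla in charcoal/dextran-stripped serum, with CCF4 ratio read-out and IC50 from Hill fits.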

The target of assay [6] is Voltage-gated inwardly rectifying potassium channel KCNH2 (Homo sapiens) (UniProt Q12809). Nature of the assay: qHTS Assay for Small Molecule Inhibitors of the Human hERG Channel Activity (AID 588834).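 Note: top concentration of the series differs between compounds; % is set by controls: 0 for no effect and ±100 for the full control effect; lower thallium flux fluorescence means stronger hERG block; nearly all actives have a fitted effect of over 50% in size.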 The following applies: U2OS BacMam hERG, FluxOR thallium flux fluorescence; series mostly up to 92.2 µM. In outline: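 Thallium serves as surrogate for K+ influx through BacMam-delivered hERG in U2OS cells. Compounds are added for about 10 minutes after dye loading; stimulation buffer then starts flux, monitored kinetically on FDSS.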
Voltage-gated inwardly rectifying potassium channel KCNH2 (Homo sapiens), sequence (Q12809 whole entry, looked up): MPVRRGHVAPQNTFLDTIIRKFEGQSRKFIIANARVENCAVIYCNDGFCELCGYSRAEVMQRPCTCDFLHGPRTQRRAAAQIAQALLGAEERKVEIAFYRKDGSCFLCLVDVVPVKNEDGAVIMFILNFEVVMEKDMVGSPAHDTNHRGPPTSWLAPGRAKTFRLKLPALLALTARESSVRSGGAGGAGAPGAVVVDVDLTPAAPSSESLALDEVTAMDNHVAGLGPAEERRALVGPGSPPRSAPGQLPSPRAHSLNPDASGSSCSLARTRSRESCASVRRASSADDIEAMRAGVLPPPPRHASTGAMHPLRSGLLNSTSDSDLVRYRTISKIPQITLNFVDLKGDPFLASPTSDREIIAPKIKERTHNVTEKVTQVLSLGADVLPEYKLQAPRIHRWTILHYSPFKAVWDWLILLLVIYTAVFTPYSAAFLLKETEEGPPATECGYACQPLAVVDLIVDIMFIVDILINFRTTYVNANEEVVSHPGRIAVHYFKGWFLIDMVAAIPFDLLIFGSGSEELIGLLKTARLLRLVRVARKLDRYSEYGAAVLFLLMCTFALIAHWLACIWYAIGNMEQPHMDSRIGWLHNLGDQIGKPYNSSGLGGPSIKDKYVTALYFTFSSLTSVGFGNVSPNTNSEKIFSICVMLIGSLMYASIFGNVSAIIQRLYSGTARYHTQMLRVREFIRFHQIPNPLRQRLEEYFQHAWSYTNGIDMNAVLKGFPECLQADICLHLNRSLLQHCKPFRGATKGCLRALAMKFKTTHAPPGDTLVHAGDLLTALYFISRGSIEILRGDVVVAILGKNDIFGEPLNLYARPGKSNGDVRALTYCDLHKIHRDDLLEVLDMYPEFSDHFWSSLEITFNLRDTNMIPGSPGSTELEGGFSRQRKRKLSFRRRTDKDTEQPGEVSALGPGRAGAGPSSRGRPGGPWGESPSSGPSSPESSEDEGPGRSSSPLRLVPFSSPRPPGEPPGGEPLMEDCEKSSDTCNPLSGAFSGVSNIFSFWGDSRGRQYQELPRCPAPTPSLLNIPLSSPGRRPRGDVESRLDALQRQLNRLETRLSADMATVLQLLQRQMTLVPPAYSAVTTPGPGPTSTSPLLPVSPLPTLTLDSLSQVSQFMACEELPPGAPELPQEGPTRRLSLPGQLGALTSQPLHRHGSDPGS

Assay [7] can be described thus: qHTS assay for small molecule agonists of the antioxidant response element (ARE) signaling pathway (AID 651741; active = well fitted activation curve with a large enough effect in the signal ratio; the % refers to the signal ratio; note: % of control where 0% means no effect). Conditions: HepG2 ARE-bla reporter, beta-lactamase FRET ratio, 16 h; series mostly up to 96 µM. The gist of the method:
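Agonist activity is measured as ARE-driven beta-lactamase expression in a stable HepG2 reporter line, using 16 h compound treatment at 37 C and a FRET substrate fluorescence readout after 2 h.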

The nature of assay [8]: qHTS assay for small molecule activators of the nuclear factor-kappa B (NF-kB) signaling pathway (AID 651749; active = well fitted activation curve with a large enough effect in the signal ratio; the % refers to the signal ratio; note: % of control where 0% means no effect). The following applies: NF-kB-bla ME-180 cells, beta-lactamase FRET ratio, 16 h; stronger effect = higher value. In outline: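 FRET-based beta-lactamase detection in ME-180 cells reports NF-kB response-element-driven transcription following overnight (16 hr) compound treatment.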

Assay [9] is described as follows: qHTS assay for small molecule disruptors of the mitochondrial membrane potential - 1 hr assay (AID 651754; calls by dose curve; note: % is set by controls: 0 for no effect and ±100 for the full control effect; nearly all actives have a fitted effect of over 35% in size). Conditions: series mostly up to 92.2 µM. The gist of the method: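 Read-out: dye fluorescence at 490 nm ex/535 nm em (monomers) and 540 nm ex/590 nm em (aggregates) in HepG2 cells. Compound exposure 1 hr at 37C, followed by 30 min dye loading.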
In assay [10] the target is Tumor necrosis factor (Homo sapiens) (UniProt P01375). Nature of the assay: qHTS assay to identify small molecules that stimulate Tumor Necrosis Factor-alpha (TNF-alpha) secretion (AID 651757; active = well fitted curve in the direction sought with a large enough effect in the signal ratio; the % refers to the signal ratio; note: 0% is about no effect). The following applies: Human cells, HTRF 665/615 ratio; series mostly up to 92.2 µM. In outline:
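THP-1 cells, 3000/well; compound 17 hrs, 37 C; add cryptate/XL665 anti-TNF-alpha antibody pair; 3 hr RT; TR-FRET (HTRF) read of secreted TNF-alpha. Quantitative HTS format.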

In assay [11] the target is Peroxisome proliferator-activated receptor alpha (Homo sapiens) (UniProt Q07869). Description: qHTS assay for small molecule agonists of the peroxisome proliferator-activated receptor alpha (PPARalpha) signaling pathway (AID 651778). Note: % of control where 0% means no effect. The following applies: PathHunter PPARalpha complementation, chemiluminescence, 6 h; stronger effect = higher value. In outline:
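Chemiluminescence from complemented enzyme reported PPARalpha activation in cells after 6 hr of compound treatment at 37 C. The detection reagent was incubated for 60 min at room temperature, and compounds were scored as agonists.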

In assay [12] the target is Nuclear receptor ROR-gamma (Homo sapiens) (UniProt P51449). Nature of the assay: qHTS assay for small molecule antagonists of the retinoid-related orphan receptor gamma (ROR-gamma) signaling pathway (AID 651802).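 Note: CHO cells with doxycycline-induced ROR-gamma expression; luciferase reporter luminescence driven by ROR response element; % is set by controls: 0 for no effect and ±100 for the full control effect; nearly all actives have a fitted effect of over 60% in size.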 The following applies: ROR-gamma antagonist cell reporter assay; series mostly up to 92.2 µM. In outline:
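Luciferase read-out: ONE-Glo luminescence after 30 min at room temperature, following 16hr doxycycline induction at 37C, 5% CO2 of CHO cells with TET-inducible ROR and RORE-LUC reporter; decreased luminescence = reduced reporter activity.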

The nature of assay [13]: qHTS assay for small molecule agonists of the antioxidant response element (ARE) signaling pathway measured by Nrf2-dependant transcriptional activity (AID 720636; active = well fitted curve in the direction sought with a large enough effect in the repeat runs; an effect the other way counts as inactive or inconclusive;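 note: HepG2 cells with an ARE-driven luciferase reporter; % of control where 0% means no effect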). The following applies: ARE-luc HepG2, Nrf2 luciferase reporter, 16 h; series mostly up to 92.4 µM. In outline:
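HepG2 ARE-luc reporter line, 1% dialyzed FBS; 6 hr attachment at 37 C, compound pinned in, 16 hr at 37 C/5% CO2; ONE-Glo, 30 min RT, luminescence read.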

A short description of assay [14]: qHTS assay for small molecule antagonists of the retinoid-related orphan receptor gamma (ROR-gamma) signaling pathway - cell viability counter screen (AID 720652; active = well fitted curve in the direction sought with a large enough effect in the repeat runs; an effect the other way counts as inactive or inconclusive;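 note: CHO reporter cells with doxycycline-induced ROR-gamma expression; compound exposure lasted 16 hr before ATP read; % is set by controls: 0 for no effect and ±100 for the full control effect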). The following applies: RORgamma reporter cell line viability counter screen; series mostly up to 92.2 µM. The gist of the method:
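CHO RORE-LUC/TET-ROR line, 1,000 cells/well, 37 C 5% CO2 5 hr; cpd or DMSO + doxycycline induction, 16 hr. CellTiter-Glo, 30 min RT, luminescence = ATP content.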

Assay [15] in a line: qHTS assay for small molecule agonists of the antioxidant response element (ARE) signaling pathway measured by Nrf2-dependant transcriptional activity - cell viability counter screen (AID 720653; active = well fitted curve in the direction sought with a large enough effect in the repeat runs; an effect the other way counts as inactive or inconclusive; note: % is set by controls: 0 for no effect and ±100 for the full control effect). The following applies: ARE-bla HepG2 viability, CellTiter-Glo ATP luminescence, 16 h; stronger effect = lower value. The gist of the method:
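Cytotoxicity counter screen: intracellular ATP quantified by CellTiter-Glo luminescence in the same ARE-bla HepG2 plates, after 16 h compound exposure and a 2 h beta-lactamase substrate step.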

In assay [16] the target is Retinoic acid receptor RXR-alpha (Homo sapiens) (UniProt P19793). Nature of the assay: qHTS assay for small molecule antagonists of retinoid X receptor alpha signaling (AID 588546).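 Note: cells stimulated with 9-cis-retinoic acid as agonist; % is set by controls: 0 for no effect and ±100 for the full control effect.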 The following applies: HEK293T RXRa-UAS-bla, beta-lactamase ratio, antagonist mode. In outline:
as §1

Assay [17] in a line: qHTS assay for small molecule disruptors of the mitochondrial membrane potential - 5 hr assay (AID 651755; calls by dose curve; note: % is set by controls: 0 for no effect and ±100 for the full control effect; nearly all actives have a fitted effect of over 40% in size). Conditions: JC-1-type ratio dye; series mostly up to 92.2 µM. The gist of the method: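 Membrane-potential dye readout: red aggregate (540 ex/590 em) versus green monomer (490 ex/535 em) fluorescence after 30 min dye loading, following 5 hr compound exposure at 37C of overnight-plated HepG2 cells.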

Assay [18] is described as follows: qHTS assay to identify small molecules that stimulate interleukin-8 (IL-8) secretion (AID 651758; active = well fitted activation curve with a large enough effect in the signal ratio; the % refers to the signal ratio; note: 0% is about no effect). Conditions: HTRF ratio (665/615); series mostly up to 92.2 µM. In outline:
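Secreted IL-8 measured homogeneously by TR-FRET (two labelled anti-IL-8 antibodies, 1-3 h at room temperature) after a 16 h, 37 C compound treatment of THP-1 cells at 2000 cells/well.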

A short description of assay [19]: qHTS assay for environmental chemicals that activate the Aryl hydrocarbon Receptor (AhR) signaling pathway (AID 651777). Note: % of control where 0% means no effect; nearly all actives have a fitted effect of over 15% in size. Conditions: 1A2-DRE human hepatoma cells, luciferase, 24 h; activation: stronger effect = higher value. The gist of the method:
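Luminescence read-out: One-Glo added for 30 min at RT after 24 hr compound treatment (37 C, 5% CO2) of human hepatoma cells expressing a DRE/CYP1A2 promoter–luciferase reporter; increased signal indicates AhR activation.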

Assay [20] can be described thus: qHTS assay for small molecule activators of the p53 signaling pathway (AID 651743; active = well fitted activation curve with a large enough effect in the signal ratio, not every such curve was filed as active; the % refers to the signal ratio; note: % of control where 0% means no effect). The following applies: HCT-116 p53RE-bla, beta-lactamase FRET ratio, 16 h; stronger effect = higher value. In outline: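 A beta-lactamase reporter under p53 response element control, stably carried by HCT-116 cells, reported pathway activation. Test compounds were applied for 16 hours at 37 C, and fluorescence was measured 2 hours after adding the B/G FRET substrate.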

Results filed as inconclusive are left out. Calls of active or inactive are those of the source. Unless noted, calls come from the whole dose curve; as a rule, active = well fitted curve in the direction sought with a large enough effect; inconclusive = small, poorly fitted or top-dose-only effect, or another doubt; inactive = no such curve, though single readings can be large; an effect the other way counts as inactive or inconclusive.

Tumor necrosis factor (Homo sapiens), sequence (P01375 whole entry, looked up): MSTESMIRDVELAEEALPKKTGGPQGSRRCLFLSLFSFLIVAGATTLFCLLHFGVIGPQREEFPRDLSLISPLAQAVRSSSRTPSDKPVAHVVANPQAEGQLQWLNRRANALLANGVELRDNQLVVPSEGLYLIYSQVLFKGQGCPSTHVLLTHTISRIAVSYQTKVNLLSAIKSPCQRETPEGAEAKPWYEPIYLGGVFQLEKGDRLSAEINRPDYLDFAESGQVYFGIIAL
Peroxisome proliferator-activated receptor alpha (Homo sapiens), sequence (Q07869 whole entry, looked up): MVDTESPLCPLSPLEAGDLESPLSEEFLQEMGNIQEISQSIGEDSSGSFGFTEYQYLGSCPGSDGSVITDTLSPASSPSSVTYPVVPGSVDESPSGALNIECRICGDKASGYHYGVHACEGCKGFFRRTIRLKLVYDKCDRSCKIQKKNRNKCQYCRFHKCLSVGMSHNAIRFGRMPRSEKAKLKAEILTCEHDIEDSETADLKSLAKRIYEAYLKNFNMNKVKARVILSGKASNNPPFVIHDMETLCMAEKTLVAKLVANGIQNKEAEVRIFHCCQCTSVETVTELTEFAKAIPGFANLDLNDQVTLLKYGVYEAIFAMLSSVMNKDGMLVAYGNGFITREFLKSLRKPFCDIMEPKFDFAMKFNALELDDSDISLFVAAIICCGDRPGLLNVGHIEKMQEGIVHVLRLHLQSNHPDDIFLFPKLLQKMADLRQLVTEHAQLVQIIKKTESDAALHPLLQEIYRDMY
Nuclear receptor ROR-gamma (Homo sapiens), sequence (P51449 whole entry, looked up): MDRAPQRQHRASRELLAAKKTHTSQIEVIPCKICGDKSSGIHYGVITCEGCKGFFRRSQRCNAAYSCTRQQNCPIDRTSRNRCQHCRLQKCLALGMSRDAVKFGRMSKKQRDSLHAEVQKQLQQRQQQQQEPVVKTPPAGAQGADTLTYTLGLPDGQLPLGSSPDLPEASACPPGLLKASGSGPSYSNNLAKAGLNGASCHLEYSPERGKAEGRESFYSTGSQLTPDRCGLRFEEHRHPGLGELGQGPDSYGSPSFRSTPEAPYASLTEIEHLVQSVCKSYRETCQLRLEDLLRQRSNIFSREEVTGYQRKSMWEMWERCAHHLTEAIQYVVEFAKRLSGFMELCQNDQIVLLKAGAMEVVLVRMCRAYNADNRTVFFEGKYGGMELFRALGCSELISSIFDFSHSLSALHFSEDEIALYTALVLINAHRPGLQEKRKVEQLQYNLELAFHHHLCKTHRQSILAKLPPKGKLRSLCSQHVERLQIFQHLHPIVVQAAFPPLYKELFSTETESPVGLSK

For `COc1cccc2sc(N)nc12`, the max response was 2.8% in assay [1], -11.1% in assay [4], -2.03% (inactive) in assay [11] and 1.42% (inactive) in assay [15]. For the same compound, the result in assay [2], in [3] and in [13] was inactive. For the same compound, in assay [5], the activity change % (negative = inhibition) was -20.5% (inactive). Further, the Potency entry in assay [6], in [7], in assay [9], in assay [10], in [12] and in assay [14] was “inactive” in each case. For the same compound, in assay [8], the activation was 0.198% (inactive).
As for `OC/C(Br)=C(\Br)CO`, the max response in assay [1] is -4.05%; in assay [4], -2.68%; in assay [16], -0.311% (inactive); in assay [11] it was -6.37% (inactive); in assay [15] it was 1.49% (inactive). The compound was called inactive in assay [2], in assay [3] and in [13]. The Potency result in [6], in assay [9], in [17], in [10], in [18] and in assay [12] was “inactive” in each case. For the same compound, the Potency result in [14] is “inactive”. For the same compound, the activation is 0.22% (inactive) in assay [8] and -1.6% (inactive) in assay [19].
As to `CC(=O)OC(C)=O`, the max response is -0.73% in assay [1]; -8.16% in assay [4]; 5.52% (inactive) in [16]; -5.07% (inactive) in assay [11]; 5.05% (inactive) in assay [15]. Also, the compound was called inactive in [2], in [3] and in [13]. In addition, the Potency result in assay [6], in assay [9], in assay [17], in [10], in assay [12] and in assay [14] was “inactive” in each case. The results for the activation in [8] and in [19] were -1.18% (inactive) and 1.76% (inactive), respectively.
Consider `CC#N`, for which the max response in assay [1] was 8.5%; in assay [4], -2.35%; in assay [16] it was 10.2% (inactive); in assay [11], -2.21% (inactive); in assay [15] it was -0.353% (inactive). Also, the result in assay [2], in [3] and in [13] was inactive. The Potency entry in assay [6], in [17], in [10], in assay [18] and in [14] was “inactive” in each case. Further, the activation was -3.18% (inactive) in assay [20], -1.06% (inactive) in assay [8] and 0.208% (inactive) in assay [19].
In the case of `NC(=O)/N=N/C(N)=O`, the max response in [1] is -17.5%; in assay [4] it was -9.97%; in assay [16], -2.12% (inactive); in assay [11] it was -8.1% (inactive). The result in assay [2], in [3] and in [13] was inactive. Moreover, the Potency entry in assay [6], in [17], in assay [10], in assay [18] and in [12] was “inactive” throughout. Moreover, the results for the activation in [20] and in [8] were -0.505% (inactive) and 2.36% (inactive), respectively.
For `Cc1ccc2ncccc2c1`, the max response in assay [1] is -4.8%; in [4] it was -2.62%; in assay [11], -2.02% (inactive); in assay [15], 5.85% (inactive). Moreover, the compound was called inactive in [2], in assay [3] and in [13]. In assay [5], the activity change % (negative = inhibition) is 1.73% (inactive). Besides, the Potency entry in [6], in [10], in [12] and in [14] was “inactive” throughout. Besides, the values for the activation in assay [20] and in assay [8] were -3.29% (inactive) and -1.62% (inactive), respectively.
For the compound `CCCC(Cl)CCCC(Cl)CCC(Cl)CCC(Cl)CCC(Cl)CCCC(Cl)CCC` (configuration not stated), the max response in assay [1] is -10.5%; in [4] it was -0.455%; in assay [16], -10.6% (inactive); in [11], -3.72% (inactive); in assay [15], -6.05% (inactive). In addition, the result in assay [2] and in assay [3] was inactive. The Potency result in [6], in assay [9], in assay [17], in [10] and in assay [12] was “inactive” throughout. For the same compound, the activation in assay [20] is 0.55% (inactive); in assay [8] it was 0.0275% (inactive); in assay [19], -0.261% (inactive).

Values taken from PubChem BioAssay (NCATS).
